Legend:
Test in all cases: DAPPL (digital affinity profiling via proximity ligation, sequencing); 10 mM Tris-HCl pH 7.5, 50 mM NaCl, 1 mM DTT, 4% glycerol, room temperature, 30 min; GST-TFs on glutathione beads, 16-mer random dsDNA library, 0.1% formaldehyde crosslink after washing; high values mean tight binding
[1] = target: T1, FLI1 (Homo sapiens, UniProt Q01543 1-452); conditions: protein: recombinant; tags: N-terminal GST; dsDNA, one strand shown
T1 sequence: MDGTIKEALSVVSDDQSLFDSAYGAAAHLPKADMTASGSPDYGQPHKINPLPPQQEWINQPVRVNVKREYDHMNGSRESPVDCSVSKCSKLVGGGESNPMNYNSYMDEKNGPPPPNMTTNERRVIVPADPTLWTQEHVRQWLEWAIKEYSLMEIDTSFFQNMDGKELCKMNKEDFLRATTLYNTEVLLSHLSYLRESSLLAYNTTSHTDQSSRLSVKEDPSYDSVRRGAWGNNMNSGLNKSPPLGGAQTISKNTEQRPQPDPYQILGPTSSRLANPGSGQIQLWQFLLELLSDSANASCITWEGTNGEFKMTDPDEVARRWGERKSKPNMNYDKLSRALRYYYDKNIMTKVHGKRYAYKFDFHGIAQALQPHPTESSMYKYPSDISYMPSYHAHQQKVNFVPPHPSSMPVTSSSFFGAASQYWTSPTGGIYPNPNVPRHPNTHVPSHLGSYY
Method in brief: (§1)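 Pools were built from human transcription factors expressed in yeast as GST fusions, captured on glutathione beads and DNA-barcoded, along with a tag-only sample. Incubation with 200 nmole of a 16-mer random double-stranded DNA library lasted 30 min at room temperature in Tris/NaCl/DTT/glycerol buffer, and was followed by washing, 0.1% formaldehyde crosslinking, proximity ligation, PCR amplification and Illumina NextSeq500 sequencing. Binding signal is the quotient of each hexamer's read frequency for a factor and its frequency for the tag-only sample.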

[2] = target: T2, ELK1 (Homo sapiens, UniProt P19419 1-428); conditions: protein: recombinant; tags: N-terminal GST; dsDNA, one strand shown
T2 sequence: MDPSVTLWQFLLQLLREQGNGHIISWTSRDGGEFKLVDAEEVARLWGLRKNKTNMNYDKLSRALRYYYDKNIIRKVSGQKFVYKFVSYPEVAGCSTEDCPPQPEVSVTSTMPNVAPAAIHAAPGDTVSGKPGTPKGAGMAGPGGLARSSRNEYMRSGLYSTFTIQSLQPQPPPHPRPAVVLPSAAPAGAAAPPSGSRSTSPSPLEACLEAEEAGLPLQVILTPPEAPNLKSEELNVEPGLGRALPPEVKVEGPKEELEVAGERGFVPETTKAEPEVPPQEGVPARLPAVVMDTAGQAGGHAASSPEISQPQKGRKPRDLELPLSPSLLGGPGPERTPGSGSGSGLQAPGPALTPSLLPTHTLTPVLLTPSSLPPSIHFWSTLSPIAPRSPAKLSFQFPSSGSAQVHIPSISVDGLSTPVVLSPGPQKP
Method in brief: as §1

[3] = target: T3, GABPA (Homo sapiens, UniProt Q06546 1-454); conditions: protein: recombinant; tags: N-terminal GST; dsDNA, one strand shown
T3 sequence: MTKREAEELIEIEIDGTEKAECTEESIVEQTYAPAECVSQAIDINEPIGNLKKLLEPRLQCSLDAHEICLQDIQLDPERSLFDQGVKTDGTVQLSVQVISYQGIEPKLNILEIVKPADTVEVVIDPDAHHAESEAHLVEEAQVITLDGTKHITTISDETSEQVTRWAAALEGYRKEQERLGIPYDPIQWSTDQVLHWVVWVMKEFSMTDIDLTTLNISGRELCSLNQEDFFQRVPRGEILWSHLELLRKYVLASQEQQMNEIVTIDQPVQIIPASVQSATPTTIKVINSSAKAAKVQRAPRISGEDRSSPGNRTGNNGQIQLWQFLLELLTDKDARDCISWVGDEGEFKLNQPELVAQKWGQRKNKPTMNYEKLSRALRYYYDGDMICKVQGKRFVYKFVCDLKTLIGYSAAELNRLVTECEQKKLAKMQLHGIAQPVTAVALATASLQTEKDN
Method in brief: as §1

[4] = target: ELF1 (Homo sapiens, UniProt P32519 1-619); conditions: protein: recombinant; tags: N-terminal GST; dsDNA, one strand shown
Method in brief: as §1

[5] = target: T4, EHF (Homo sapiens, UniProt Q9NZC4 1-300); conditions: protein: recombinant; tags: N-terminal GST; dsDNA, one strand shown
T4 sequence: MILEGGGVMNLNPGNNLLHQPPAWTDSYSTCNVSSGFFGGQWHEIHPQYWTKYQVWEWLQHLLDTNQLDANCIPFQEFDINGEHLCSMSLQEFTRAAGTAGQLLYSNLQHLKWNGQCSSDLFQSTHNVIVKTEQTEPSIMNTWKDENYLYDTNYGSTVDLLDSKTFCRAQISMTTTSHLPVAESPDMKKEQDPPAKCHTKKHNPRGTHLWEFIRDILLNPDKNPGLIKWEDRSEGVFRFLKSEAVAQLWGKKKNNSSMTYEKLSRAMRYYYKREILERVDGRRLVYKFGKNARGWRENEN
Method in brief: as §1

[6] = target: SPI1 (Homo sapiens, UniProt P17947 1-270); conditions: protein: recombinant; tags: N-terminal GST; dsDNA, one strand shown
Method in brief: as §1

[7] = target: SPIB (Homo sapiens, UniProt Q01892 1-262); conditions: protein: recombinant; tags: N-terminal GST; dsDNA, one strand shown
Method in brief: as §1

[8] = target: T5, ELK3 (Homo sapiens, UniProt P41970 1-407); conditions: protein: recombinant; tags: N-terminal GST; dsDNA, one strand shown
T5 sequence: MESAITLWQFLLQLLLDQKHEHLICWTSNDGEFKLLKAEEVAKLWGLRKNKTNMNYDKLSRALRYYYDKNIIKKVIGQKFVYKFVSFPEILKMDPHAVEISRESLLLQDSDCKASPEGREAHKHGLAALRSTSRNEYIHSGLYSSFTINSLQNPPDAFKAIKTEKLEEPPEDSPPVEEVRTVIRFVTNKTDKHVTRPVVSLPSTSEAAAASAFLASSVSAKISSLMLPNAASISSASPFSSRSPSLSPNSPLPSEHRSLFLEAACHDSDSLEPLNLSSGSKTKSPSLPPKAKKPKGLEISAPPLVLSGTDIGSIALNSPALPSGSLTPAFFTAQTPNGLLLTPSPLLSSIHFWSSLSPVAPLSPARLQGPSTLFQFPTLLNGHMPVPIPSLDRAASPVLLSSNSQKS
Method in brief: as §1

[9] = target: T6, FEV (Homo sapiens, UniProt Q99581 1-238); conditions: protein: recombinant; tags: N-terminal GST; dsDNA, one strand shown
T6 sequence: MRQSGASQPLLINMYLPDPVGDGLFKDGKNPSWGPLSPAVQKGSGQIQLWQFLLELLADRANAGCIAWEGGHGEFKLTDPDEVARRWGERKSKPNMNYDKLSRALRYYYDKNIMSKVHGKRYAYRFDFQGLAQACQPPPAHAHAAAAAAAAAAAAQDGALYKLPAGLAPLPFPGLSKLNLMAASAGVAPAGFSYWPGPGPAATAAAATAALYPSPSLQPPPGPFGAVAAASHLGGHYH
Method in brief: as §1

[10] = target: ETV5 (Homo sapiens, UniProt P41161 1-510); conditions: protein: recombinant; tags: N-terminal GST; dsDNA, one strand shown
Method in brief: as §1

[11] = target: HSF1 (Homo sapiens, UniProt Q00613 1-529); conditions: protein: recombinant; tags: N-terminal GST; chain copies: 3; dsDNA, one strand shown
Method in brief: as §1

[12] = target: T7, SPIC (Homo sapiens, UniProt Q8N5J4 1-248); conditions: protein: recombinant; tags: N-terminal GST; dsDNA, one strand shown
T7 sequence: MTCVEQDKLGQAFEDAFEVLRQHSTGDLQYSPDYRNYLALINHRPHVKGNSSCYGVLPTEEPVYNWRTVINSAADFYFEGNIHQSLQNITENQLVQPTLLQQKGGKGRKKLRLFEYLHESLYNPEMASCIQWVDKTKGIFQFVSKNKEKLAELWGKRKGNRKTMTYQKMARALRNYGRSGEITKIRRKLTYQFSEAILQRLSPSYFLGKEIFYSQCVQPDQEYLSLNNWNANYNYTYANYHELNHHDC
Method in brief: as §1

[13] = target: ELF4 (Homo sapiens, UniProt Q99607 1-663); conditions: protein: recombinant; tags: N-terminal GST; dsDNA, one strand shown
Method in brief: as §1

[14] = target: T8, ELK4 (Homo sapiens, UniProt P28324-2 1-405); conditions: protein: recombinant; tags: N-terminal GST; dsDNA, one strand shown
T8 sequence: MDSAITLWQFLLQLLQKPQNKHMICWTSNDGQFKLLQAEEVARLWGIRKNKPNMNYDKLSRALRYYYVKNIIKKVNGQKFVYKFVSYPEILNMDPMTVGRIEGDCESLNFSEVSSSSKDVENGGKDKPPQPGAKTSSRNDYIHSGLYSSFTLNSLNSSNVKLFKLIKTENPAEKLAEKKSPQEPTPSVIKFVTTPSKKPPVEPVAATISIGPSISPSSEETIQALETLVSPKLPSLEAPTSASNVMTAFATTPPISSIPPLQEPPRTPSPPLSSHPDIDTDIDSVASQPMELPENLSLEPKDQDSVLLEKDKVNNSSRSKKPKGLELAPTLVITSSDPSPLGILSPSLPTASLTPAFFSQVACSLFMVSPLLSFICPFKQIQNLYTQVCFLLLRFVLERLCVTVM
Method in brief: as §1

[15] = target: T9, ETV2 (Homo sapiens, UniProt O00321 1-342); conditions: protein: recombinant; tags: N-terminal GST; dsDNA, one strand shown
T9 sequence: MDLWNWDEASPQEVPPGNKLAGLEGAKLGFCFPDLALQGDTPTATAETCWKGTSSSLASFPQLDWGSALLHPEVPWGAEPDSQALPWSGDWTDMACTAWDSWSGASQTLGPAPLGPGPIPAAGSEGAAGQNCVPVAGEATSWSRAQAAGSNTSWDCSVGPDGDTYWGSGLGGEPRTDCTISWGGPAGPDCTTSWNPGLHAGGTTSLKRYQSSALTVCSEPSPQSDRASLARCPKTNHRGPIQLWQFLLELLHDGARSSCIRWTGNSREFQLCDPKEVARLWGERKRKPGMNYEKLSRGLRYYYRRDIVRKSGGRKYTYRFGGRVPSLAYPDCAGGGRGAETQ
Method in brief: as §1

[16] = target: T10, ELF3 (Homo sapiens, UniProt P78545 1-371); conditions: protein: recombinant; tags: N-terminal GST; dsDNA, one strand shown
T10 sequence: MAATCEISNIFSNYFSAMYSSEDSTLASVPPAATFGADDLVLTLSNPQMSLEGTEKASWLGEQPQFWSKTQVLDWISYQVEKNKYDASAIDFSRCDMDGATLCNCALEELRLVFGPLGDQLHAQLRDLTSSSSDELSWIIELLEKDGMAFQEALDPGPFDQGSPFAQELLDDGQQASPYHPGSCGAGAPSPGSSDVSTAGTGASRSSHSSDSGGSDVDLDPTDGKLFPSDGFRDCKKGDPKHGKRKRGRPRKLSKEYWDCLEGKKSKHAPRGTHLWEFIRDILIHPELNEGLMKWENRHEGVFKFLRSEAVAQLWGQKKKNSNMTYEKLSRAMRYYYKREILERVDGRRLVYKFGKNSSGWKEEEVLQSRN
Method in brief: as §1

[17] = target: CRX (Homo sapiens, UniProt O43186 1-299); conditions: protein: recombinant; tags: N-terminal GST; dsDNA, one strand shown
Method in brief: as §1

[18] = target: ETV1 (Homo sapiens, UniProt P50549 1-477); conditions: protein: recombinant; tags: N-terminal GST; dsDNA, one strand shown
Method in brief: as §1

Sequence of ELF1 (P32519 whole entry): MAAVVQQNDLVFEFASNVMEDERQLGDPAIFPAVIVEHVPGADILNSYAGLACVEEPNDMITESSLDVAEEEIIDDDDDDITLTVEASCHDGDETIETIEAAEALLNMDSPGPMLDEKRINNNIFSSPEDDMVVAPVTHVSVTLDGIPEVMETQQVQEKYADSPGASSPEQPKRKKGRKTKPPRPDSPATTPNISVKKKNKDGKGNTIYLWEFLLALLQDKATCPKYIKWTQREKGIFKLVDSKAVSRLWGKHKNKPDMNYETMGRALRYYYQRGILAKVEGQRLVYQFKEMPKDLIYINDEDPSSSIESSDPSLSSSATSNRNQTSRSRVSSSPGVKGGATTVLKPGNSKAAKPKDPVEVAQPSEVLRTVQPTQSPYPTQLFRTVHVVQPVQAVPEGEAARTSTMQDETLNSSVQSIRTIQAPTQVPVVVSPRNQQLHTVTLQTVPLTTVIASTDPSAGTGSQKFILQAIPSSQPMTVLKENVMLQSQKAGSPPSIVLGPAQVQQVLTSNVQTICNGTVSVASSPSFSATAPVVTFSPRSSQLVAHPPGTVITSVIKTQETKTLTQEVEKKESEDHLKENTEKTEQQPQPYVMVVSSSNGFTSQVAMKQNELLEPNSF
Sequence of ELF4 (Q99607 whole entry): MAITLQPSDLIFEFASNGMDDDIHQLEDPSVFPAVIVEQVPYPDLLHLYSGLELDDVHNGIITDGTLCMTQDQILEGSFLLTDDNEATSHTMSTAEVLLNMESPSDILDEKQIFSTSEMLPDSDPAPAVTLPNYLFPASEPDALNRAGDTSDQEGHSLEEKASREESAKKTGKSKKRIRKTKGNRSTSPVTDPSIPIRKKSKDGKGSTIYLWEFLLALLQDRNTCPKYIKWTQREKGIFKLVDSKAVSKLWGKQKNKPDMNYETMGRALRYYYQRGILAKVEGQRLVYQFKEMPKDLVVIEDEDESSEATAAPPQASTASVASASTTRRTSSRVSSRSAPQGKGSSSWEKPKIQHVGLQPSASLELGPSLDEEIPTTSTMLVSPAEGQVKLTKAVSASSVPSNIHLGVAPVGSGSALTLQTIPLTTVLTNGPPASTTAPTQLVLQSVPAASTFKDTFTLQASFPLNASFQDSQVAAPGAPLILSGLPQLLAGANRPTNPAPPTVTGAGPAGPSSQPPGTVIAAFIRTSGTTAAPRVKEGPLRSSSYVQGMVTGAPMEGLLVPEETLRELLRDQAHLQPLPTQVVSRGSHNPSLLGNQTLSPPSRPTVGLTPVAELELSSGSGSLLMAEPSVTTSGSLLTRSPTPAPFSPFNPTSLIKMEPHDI
Sequence of ETV1 (P50549 whole entry): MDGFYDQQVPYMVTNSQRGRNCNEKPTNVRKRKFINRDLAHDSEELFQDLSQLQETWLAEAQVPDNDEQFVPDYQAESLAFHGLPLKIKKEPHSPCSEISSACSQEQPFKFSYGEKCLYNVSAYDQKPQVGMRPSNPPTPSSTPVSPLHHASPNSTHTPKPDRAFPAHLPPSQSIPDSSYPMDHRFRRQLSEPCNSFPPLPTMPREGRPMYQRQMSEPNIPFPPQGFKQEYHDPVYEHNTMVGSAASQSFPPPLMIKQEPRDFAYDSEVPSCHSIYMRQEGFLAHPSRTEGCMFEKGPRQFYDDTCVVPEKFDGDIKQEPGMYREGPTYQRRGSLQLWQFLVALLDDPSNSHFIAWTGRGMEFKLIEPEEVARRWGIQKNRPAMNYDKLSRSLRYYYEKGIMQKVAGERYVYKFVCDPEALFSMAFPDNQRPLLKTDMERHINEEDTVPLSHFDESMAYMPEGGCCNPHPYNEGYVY
Sequence of HSF1 (Q00613 whole entry): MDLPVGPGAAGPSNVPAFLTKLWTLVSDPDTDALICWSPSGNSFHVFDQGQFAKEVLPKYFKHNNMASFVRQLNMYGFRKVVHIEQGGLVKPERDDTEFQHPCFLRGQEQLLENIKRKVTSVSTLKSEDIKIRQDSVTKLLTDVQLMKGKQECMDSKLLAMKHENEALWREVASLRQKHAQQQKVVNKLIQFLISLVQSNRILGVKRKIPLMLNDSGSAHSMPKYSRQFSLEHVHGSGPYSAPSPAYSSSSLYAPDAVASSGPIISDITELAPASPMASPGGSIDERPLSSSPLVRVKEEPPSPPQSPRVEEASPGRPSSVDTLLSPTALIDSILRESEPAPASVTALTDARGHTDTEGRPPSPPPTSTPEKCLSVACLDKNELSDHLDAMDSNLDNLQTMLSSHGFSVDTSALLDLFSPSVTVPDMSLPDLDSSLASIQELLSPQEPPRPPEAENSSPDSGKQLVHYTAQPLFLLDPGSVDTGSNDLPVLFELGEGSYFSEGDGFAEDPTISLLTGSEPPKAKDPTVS
Sequence of SPIB (Q01892 whole entry): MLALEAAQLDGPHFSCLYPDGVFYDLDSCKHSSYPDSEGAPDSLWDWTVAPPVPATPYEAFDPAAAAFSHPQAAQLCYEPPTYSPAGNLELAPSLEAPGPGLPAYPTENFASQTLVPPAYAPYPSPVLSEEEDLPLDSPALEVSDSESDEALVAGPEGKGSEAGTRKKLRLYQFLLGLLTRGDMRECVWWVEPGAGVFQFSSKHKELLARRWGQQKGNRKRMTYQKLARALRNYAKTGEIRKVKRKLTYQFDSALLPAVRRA
Sequence of ETV5 (P41161 whole entry): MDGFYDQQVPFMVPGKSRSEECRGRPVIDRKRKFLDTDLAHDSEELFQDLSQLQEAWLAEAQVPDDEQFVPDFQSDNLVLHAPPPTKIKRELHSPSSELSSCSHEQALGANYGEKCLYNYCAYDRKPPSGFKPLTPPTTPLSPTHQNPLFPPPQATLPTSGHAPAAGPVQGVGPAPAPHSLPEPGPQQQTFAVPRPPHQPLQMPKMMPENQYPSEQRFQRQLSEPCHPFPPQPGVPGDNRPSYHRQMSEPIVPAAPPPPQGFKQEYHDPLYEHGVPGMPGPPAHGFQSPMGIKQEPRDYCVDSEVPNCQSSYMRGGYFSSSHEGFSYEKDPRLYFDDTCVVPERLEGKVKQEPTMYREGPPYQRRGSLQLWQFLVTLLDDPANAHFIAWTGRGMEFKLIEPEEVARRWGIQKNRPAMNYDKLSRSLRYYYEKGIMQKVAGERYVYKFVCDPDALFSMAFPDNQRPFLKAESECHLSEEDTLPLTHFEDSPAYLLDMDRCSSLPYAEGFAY
Sequence of CRX (O43186 whole entry): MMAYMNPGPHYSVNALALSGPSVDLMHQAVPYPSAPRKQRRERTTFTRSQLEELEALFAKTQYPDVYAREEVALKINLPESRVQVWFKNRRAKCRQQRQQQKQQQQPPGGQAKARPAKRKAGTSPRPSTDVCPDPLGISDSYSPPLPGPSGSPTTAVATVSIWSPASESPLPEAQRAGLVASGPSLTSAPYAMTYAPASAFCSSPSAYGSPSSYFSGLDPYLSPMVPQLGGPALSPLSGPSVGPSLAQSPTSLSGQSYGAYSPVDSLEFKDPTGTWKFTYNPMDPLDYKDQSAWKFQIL

Sequence: AAAAGT
- binding signal [1]: 1.02 fold enrichment (6-mer frequency, TF over GST control)
- binding signal [2]: 1.1 fold enrichment (6-mer frequency, TF over GST control)
- binding signal [3]: 1.08 fold enrichment (6-mer frequency, TF over GST control)
- binding signal [4]: 1.01 fold enrichment (6-mer frequency, TF over GST control)
- binding signal [5]: 1.1 fold enrichment (6-mer frequency, TF over GST control)
- binding signal [6]: 1.06 fold enrichment (6-mer frequency, TF over GST control)
- binding signal [7]: 1.12 fold enrichment (6-mer frequency, TF over GST control)
- binding signal [8]: 1.06 fold enrichment (6-mer frequency, TF over GST control)
- binding signal [9]: 1.04 fold enrichment (6-mer frequency, TF over GST control)
- binding signal [10]: 1.06 fold enrichment (6-mer frequency, TF over GST control)
- binding signal [11]: 1.06 fold enrichment (6-mer frequency, TF over GST control)
- binding signal [12]: 1.1 fold enrichment (6-mer frequency, TF over GST control)
- binding signal [13]: 1.1 fold enrichment (6-mer frequency, TF over GST control)
- binding signal [14]: 1.24 fold enrichment (6-mer frequency, TF over GST control)
- binding signal [15]: 1.03 fold enrichment (6-mer frequency, TF over GST control)
- binding signal [16]: 1.12 fold enrichment (6-mer frequency, TF over GST control)
- binding signal [17]: 1.09 fold enrichment (6-mer frequency, TF over GST control)
- binding signal [18]: 1.13 fold enrichment (6-mer frequency, TF over GST control)
